The values that follow come from PubChem BioAssay (NCI).

Assay in all cases: NCI-60 one-dose screen, 48 h (100 = growth as untreated, 0 = no growth, -100 = all killed)
Common to all, as to conditions: 10 µM unless noted

Assay [1] has as its system T-47D breast.
Assay [2] relates to MDA-MB-435 melanoma.
The test system of assay [3] is SW-620 colon.
For assay [4], the system named is MCF7 breast.
Assay [5] concerns HCT-116 colon.
The test system of assay [6] is HCC-2998 colon.
Assay [7] relates to KM12 colon.
Assay [8] has as its system BT-549 breast.

Compounds without any hit were thinned out: in the full panel of roughly 83,000, 20% have a hit.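 Single-concentration screen, 48 h exposure, 96-well plates. Endpoint: percent growth. Below 10 = active.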 A number with no mark means an inactive call. Activity calls are given as the source filed them.

Regarding `Oc1ccc(-c2cnc(-c3ccccc3)[nH]2)c(O)c1`, the growth in assay [1] is 107%; in assay [2], 110%; in assay [3] it was 109%; in assay [4], 83.3%; in assay [5], 78.6%; in assay [6] it was 117%. Moreover, in assay [7], the growth is 102%.

For the compound `COc1cc(C2=NOC(c3cc(OC)c(OC)c(OC)c3)C2)ccc1OCCCCOc1cc2c(cc1OC)C(=O)N1CCC[C@H]1C=N2` (stereo not given in full), the growth in assay [1] is -11.9% (active); in assay [8] it was -96.8% (active); in assay [2], -74.1% (active); in assay [4] it was -5.09% (active); in assay [5], 2.63% (active); in assay [6] it was -57.4% (active). Moreover, in assay [7], the growth was -24.3% (active).

Consider `Oc1[nH]c2ccc(Cl)cc2c1/C=c1/ccc2c(c1)N=C(c1ccc(F)cc1)N=2`, for which the growth in assay [1] was 62.6%; in assay [8], 27.8%; in assay [2], -44% (active); in assay [4], 10.6%; in assay [5], 9.48% (active); in assay [6], 74%. Further, the growth in assay [7] is 48.6%.

With `COc1cccc(OCC(O)CN2CCN(c3ccccc3)CC2)c1` (stereo not given), the growth is 100% in assay [1]; 121% in assay [2]; 112% in assay [3]; 108% in assay [4]; 112% in assay [5]; 106% in assay [6]. Moreover, the growth in assay [7] was 112%.

Turning to `CN(C)c1ccc(/C=C(\C#N)c2nc3ccccc3n2C)cc1`, the growth in assay [1] is 40.2%; in assay [8], 39.7%; in assay [2], -26.2% (active); in assay [4], 17.9%; in assay [5], 33.2%; in assay [6], 61.3%. The growth in assay [7] is 26.2%.

Turning to `Cc1cc(O)ccc1C1=NN(c2ccc(S(N)(=O)=O)cc2)C(=O)CC1`, the growth in assay [1] is 45.8%; in assay [2], -21.1% (active); in assay [3], 16.2%; in assay [4] it was 27.7%; in assay [5], 23.3%; in assay [6], 64%. Besides, the growth in assay [7] was 22.7%.

Take `CCCCn1c(-c2ccc(F)cc2)nc2cc(OC)c(OC)cc2c1=O`: the growth in assay [1] is 89.1%; in assay [2], 101%; in assay [3] it was 98.3%; in assay [4] it was 88.2%; in assay [5], 67.3%; in assay [6], 103%. Besides, the growth in assay [7] is 95.8%.

Consider `CC(=O)Nc1nonc1-c1nc2ccccc2n1Cc1ccc(C(C)(C)C)cc1`, for which the growth in assay [1] is 72.9%; in assay [8], 93.2%; in assay [2] it was 86%; in assay [4] it was 58.9%; in assay [5] it was 66.9%; in assay [7] it was 69.3%.

As for `Cc1[nH]n(C(=O)c2ccncc2)c(=O)c1N=Nc1ccc(O)c(C(=O)O)c1`, the growth in assay [1] is 132%; in assay [2], 126%; in assay [3], 105%; in assay [4], 109%; in assay [5] it was 75.3%; in assay [6], 117%.

Turning to `O=[N+]([O-])c1cc(F)c2cccnc2c1O`, the growth was 99.5% in assay [1]; 102% in assay [2]; 87.4% in assay [3]; 94.7% in assay [4]; 95.8% in assay [5]; 96.2% in assay [6]. Also, the growth in assay [7] was 111%.

`CCC(=O)NC(O)C(Cl)(Cl)C(C)Cl` (stereo not given): the growth was 85.4% in assay [1]; 96.8% in assay [2]; 105% in assay [3]; 90.3% in assay [4]; 103% in assay [5]; 101% in assay [6]. In addition, the growth in assay [7] was 103%.

Consider `COc1ccc(C2=Nn3c(nnc3-c3ccc(Cl)cc3N)SC2)cc1`, for which the growth in assay [1] was 88.1%; in assay [2] it was 91.4%; in assay [3], 108%; in assay [4] it was 89.8%; in assay [5] it was 105%; in assay [6], 120%. Moreover, the growth in assay [7] is 110%.

As to `N#Cc1c(NN)n(C2OC(CO)C(O)C2O)c2ncnc(N)c12` (stereo not given), the growth in assay [1] is -14.9% (active); in assay [2], -15.5% (active); in assay [3] it was -15.6% (active); in assay [4] it was -11.2% (active); in assay [5], 2.09% (active); in assay [6], -9.45% (active). The growth in assay [7] is 1.94% (active).

`COc1cccc(NC(=O)c2c(-c3ccccc3)c(-c3ccccc3)n[nH]c2=O)c1`: the growth in assay [1] was 87.5%; in assay [8] it was 102%; in assay [2] it was 98%; in assay [4], 95.9%; in assay [5], 94.9%; in assay [6] it was 94.4%. The growth in assay [7] is 103%.

As for `CCOC(=O)NNc1cccc(Cl)c1`, the growth is 119% in assay [1]; 107% in assay [2]; 102% in assay [3]; 105% in assay [4]; 111% in assay [5]; 99.9% in assay [6]. The growth in assay [7] was 116%.

`Fc1cc(-c2nnc3sc(-c4ccc(Cl)cc4)nn23)c(Cl)cc1Cl`: the growth in assay [1] is 87%; in assay [8], 106%; in assay [3], 96.5%; in assay [4], 86.7%; in assay [5], 94.6%; in assay [6], 106%. Moreover, in assay [7], the growth was 95.6%.

As to `COC(=O)c1cc2oc(/C=N/NC(=O)c3cc4oc(-c5cccc(C(F)(F)F)c5)cc4[nH]3)cc2n1Cc1ccccc1`, the growth was 94.4% in assay [1]; 99.6% in assay [2]; 106% in assay [3]; 88.8% in assay [4]; 67.6% in assay [5]; 90.5% in assay [6]. Further, the growth in assay [7] was 88.3%.

For `C=CC[C@]1(O)CC[C@H]2[C@@H]3CCc4cc(O)ccc4[C@H]3CC[C@@]21C`, the growth in assay [1] was 82.5%; in assay [8], 93.6%; in assay [2] it was 38.9%; in assay [4], 116%; in assay [5] it was 93%; in assay [6], 99.8%. For the same compound, the growth in assay [7] is 76.8%.

For `Cc1cc(C)cc(NC(=O)Cn2nncc2CN2C(=O)CSC2=O)c1`, the growth in assay [1] was 99.9%; in assay [8], 101%; in assay [2], 103%; in assay [4], 93.4%; in assay [5] it was 107%; in assay [6] it was 108%. Besides, the growth in assay [7] was 110%.

As to `Cc1nc([C@H]2CC[C@H]3[C@@H]4CCC5=CC(=O)CC[C@]5(C)[C@H]4CC[C@]23C)cs1`, the growth in assay [1] was 42%; in assay [2], 66.8%; in assay [3], 73.3%; in assay [4] it was 55.2%; in assay [5] it was 28.3%; in assay [6] it was 61.1%. Moreover, the growth in assay [7] is 65.9%.

Consider `CCOc1c(C#N)c2c(N)ncnc2n1C1OC(CO)C(O)C1O` (stereo not given), for which the growth in assay [1] was 15.4%; in assay [2], 18.1%; in assay [4], -3.56% (active); in assay [5], 3.41% (active); in assay [6], 84.1%; in assay [7] it was 10.6%.

For the compound `COC1CC(N)C2OC(c3ccccc3)OCC2O1` (stereo not given), the growth in assay [1] was 107%; in assay [8] it was 106%; in assay [2], 102%; in assay [4], 92.7%; in assay [5], 102%; in assay [6], 102%. The growth in assay [7] was 103%.

With `O=C(C(=O)c1cccnc1)c1cccnc1`, the growth was 170% in assay [1]; 119% in assay [2]; 103% in assay [3]; 97.5% in assay [4]; 99.8% in assay [5]; 99.1% in assay [6]. For the same compound, the growth in assay [7] was 108%.

For `N#Cc1ccc(NC(=O)Nc2nc3ccc(OC(F)(F)F)cc3s2)cc1`, the growth in assay [1] is -10.3% (active); in assay [2], -25.6% (active); in assay [3] it was 13.6%; in assay [4], 6.26% (active); in assay [5] it was -3.77% (active); in assay [6] it was -5.67% (active). For the same compound, in assay [7], the growth is 10.5%.
